Results from PubChem BioAssay (NCI).
Where “and” joins values, the source holds several entries; their conditions need not be identical. Identical values can stand only once. This is part of a sample that, as a whole, favours compounds with a hit. Of some 83,000 tested, about 20% had one in any assay.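 A percent growth of 40 corresponds to 60% growth inhibition; 0 means no net growth; -100 means all cells died. Active threshold: below 10.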 A number with no mark means an inactive call. Calls of active or inactive are those of the source.

System: OVCAR-5 ovarian
Assay: NCI-60 one-dose screen, 48 h (100 = growth as untreated, 0 = no growth, -100 = all killed)
Settings: 10 µM
Description: Growth inhibition of the OVCAR-5 human tumor cell line is measured as a screen for anti-cancer activity. Cells are grown in 96 well plates and exposed to the test compound for 48 hours. Compounds are tested at a single concentration, which is 10^-5 M for most compounds. The reported endpoint is percent growth (GI% or GIPRCNT), where numbers from 0 - 100% represent growth inhibition, and numbers from -100% - 0 represent cell death. For example, a value of 40 represents 60% growth inhibition. A value of 0 means no net growth occurred over the course of the experiment. A value of -40 indicates 40% of cells at the beginning of the experiment died by the end of the experiment. A value of -100 means all cells are dead at the end of the experiment.
NCI-60 Human Tumor Cell Lines Screen was performed using the standard one-dose NCI protocol, which is described in more detail at https://dtp.cancer.gov/discovery_development/nci-60/default.htm.
Compounds with GIPRCNT values below 10 were considered active. Activity score was based on GIPRCNT using the following formula: […]
Score is 0 for GIPRCNT values of 100 or above, 50 for GIPRCNT values of 0, and 100 for GIPRCNT values of -100.

For O=C(O)CCCc1ccc(N(CCCl)CCCl)cc1, the growth was 97.7% and 81.1%.

Same assay, conditions: 10 µM unless noted

First: COC(=O)C12C3C4C1C1C2C3C41NC(=O)c1csc([C@@H](C[C@H](C(C)C)N(C)C(=O)[C@@H](NC(=O)[C@H]2CCCCN2C)C2CC2)OC(C)=O)n1 (stereo not given in full)
Second: CC[C@H](C)[C@H](NC(=O)CN(C)C)C(=O)N(C)[C@H](C[C@@H](OC(C)=O)c1nc(C(=O)NC23CC(C(=O)OC)(C2)C3)cs1)C(C)C
The growth of the first is lower: 31.6% for the first, 71.9% for the second.

Going from NC(=O)Oc1cc(OC(N)=O)cc(N(CCCl)CCCl)c1 to Cc1cc(N(CCCl)CCCl)ccc1C=Nc1ccc(-c2csc(-c3ccccc3)n2)cc1, the growth rises from 91.3% to 120%.

Compared with COc1ccn(C)c(=O)c1C#N, COc1cc2c(cc1OC)[C@@H]1C(=O)c3ccc4c(c3O[C@@H]1CO2)C[C@H](C(C)C)O4 is lower in growth: 105% for the first, 93.7% for the second.

First: CC1=C2[C@H]3OC(=O)[C@@H](C)[C@@H]3CC[C@@]2(C)C=CC1=O
Second: CC1=C(C)C(=O)O[C@@H]([C@](C)(O)[C@]2(O)CC[C@@]3(O)[C@@H]4C[C@H]5O[C@]56CC=CC(=O)[C@]6(C)[C@H]4CC[C@]23C)C1
The growth of the first is higher: 90.7% for the first, 21.7% for the second.

Going from O=C1NC(=O)C(=Cc2ccccc2)C(=O)N1 to O=C1C=C(N2CC2)c2ccccc2C1=O, the growth rises from 108% to 123%.

First: C/C(=C(\c1ccc(OCCN2CCOCC2)cc1)c1ccc(OC(=O)Cc2ccccc2)cc1)c1ccc(Cl)cc1
Second: COc1ccc2c(c1)c(-c1nc(-c3c[nH]c4ncccc34)cs1)cn2CCCCN1CCOCC1
The growth of the first is higher: 95.2% for the first, 58.3% for the second.

Going from Nc1c(Cl)c(Cl)nc(C(=O)O)c1Cl to Oc1cc(Cl)ccc1Oc1ccc(Cl)cc1Cl, the growth falls from 111% to 86.2%.

Going from CC1(C)C=Cc2c(ccc3c2[N+]([O-])=C2C3=C[C@@]34NC(=O)[C@]5(CCCN5C3=O)C[C@@H]4C2(C)C)O1 to COc1c(O)cc2c(c1OC)-c1ccc(SC)c(=O)cc1C(NC(C)=O)CC2 (stereo not given), the growth falls from 56.6% to 41.9%.

First: NC(N)=NC(N)=Nc1ccc(Cl)cc1
Second: OCCN=Cc1c[nH]c2ccccc12
The growth of the first is higher: 92.1% for the first, 91% for the second.

Compared with CCOC(=O)c1cncn1C(C)c1ccccc1 (stereo not given), N#CC(N)c1ccccc1 (stereo not given) is lower in growth: 105% for the first, 101% for the second.

Compared with CC[C@H](C)[C@H](NC(=O)[C@H]1CCCCN1C)C(=O)N(C)[C@H](C[C@@H](OC(C)=O)c1cccc(C(=O)N[C@@H](Cc2ccccc2)C[C@H](C)C(=O)OC)n1)C(C)C, O=C(Cc1ccccc1)NC(O)C(Cl)(Cl)Cl (stereo not given) is higher in growth: 39% for the first, 111% for the second.

Going from CC(C)CCC1C(=O)NC(=O)NC1=O to CC1(C)S[C@H]2CC[C@H]3OC(=O)[C@@H]1N23, the growth falls from 107% to 91.1%.

First: N#CCN(CC#N)[N+](=O)[O-]
Second: O=C(CBr)OCCOC(=O)CBr
The growth of the first is lower: 103% for the first, 117% for the second.

Compared with O=P(O)(Nc1ccccc1)Nc1ccccc1, Cc1nnc([S-])o1.[Au+].c1ccc([PH+](c2ccccc2)c2ccccc2)cc1 is higher in growth: 90.1% for the first, 110% for the second.

Compared with C[Se]/C=C1/C(=O)N(c2c(Cl)cccc2Cl)c2ccccc21, O=C/C=C/c1ccco1 is higher in growth: 28.7% for the first, 101% for the second.

First: CCCCOCCOP(=O)(OCCOCCCC)OCCOCCCC
Second: O=C(O)C(F)F
The growth of the first is lower: 105% for the first, 106% for the second.

CN(C)c1ccc(N)cc1 was tested, and the growth was 112% and 89.5%.
In the case of C=C1C(=O)OC2CC3(C)OC3C3OC3C3=CC(OC3=O)C12 (stereo not given), the growth is reported as 106% and 104%.
With COC[C@H]1OC(=O)c2coc3c2[C@@]1(C)C1=C(C3=O)[C@@H]2CCC(=O)[C@@]2(C)C[C@H]1OC(C)=O the growth was -41.3% (active).
For COC1C(O)CC(OC2CC(Oc3cc4cc5c(c(O)c4c(O)c3C)C(=O)[C@@H](OC3CC(OC4CC(OC6CC(C)(O)C(OC(C)=O)C(C)O6)C(O)C(C)O4)C(O)C(C)O3)[C@H]([C@H](OC)C(=O)[C@@H](O)[C@@H](C)O)C5)OC(C)C2OC(C)=O)OC1C (stereo not given in full), the growth was -67% (active).
In the case of CC(=O)OC1CC2(O)C(CCC3(C)C(c4ccc(=O)oc4)CCC32O)C2(C)CCC(OC3OC(CO)C(O)C(O)C3O)C=C12 (stereo not given), the growth is reported as -73.5% (active).

In the case of C#COc1cccc(Nc2ncnc3cc(NC(=O)CF)ccc23)c1, the growth is reported as 87.2% [6.25 µM].

Same assay, conditions: 75 µM

In the case of O=C(O)CCCc1ccc(N(CCCl)CCCl)cc1, the growth is reported as 66.4%.
